Consider nine compounds from PubChem BioAssay (NCI).

The nature of experiment [1]: NCI Yeast Anticancer Drug Screen. Data for the rad50 strain (AID 155).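 Further: 0% = growth of vehicle-only cultures of the same strain.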 The settings on record: S. cerevisiae rad50 strain growth inhibition, active compounds read high. The method in brief: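 Compounds were tested on a yeast strain with an engineered DNA damage repair alteration; the reported value is growth inhibition normalised to vehicle treatment.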
Experiment [2] can be described thus: NCI Yeast Anticancer Drug Screen. Data for the mec2-1 strain (AID 157). To be noted: S. cerevisiae mec2-1 strain, active compounds read high. The method in brief:
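Each compound was tested on mec2-1 yeast, a strain altered in DNA damage repair or cell cycle control. Growth inhibition is reported relative to vehicle.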

A short description of experiment [3]: NCI Yeast Anticancer Drug Screen. Data for the sgs1 mgt1 strain (AID 161).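 Further: 0% = growth of cultures given vehicle only.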 The settings on record: S. cerevisiae sgs1 mgt1 strain, active compounds read high. The method in brief:
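Test agents were incubated with a DNA-repair-mutant yeast strain. Growth was then read and compared against vehicle-treated controls.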

Experiment [4] can be described thus: NCI Yeast Anticancer Drug Screen. Data for the cln2 rad14 strain (AID 165).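 Further: 0% = growth equal to vehicle treated cultures.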 The settings on record: S. cerevisiae cln2 rad14 strain, active compounds read high. The gist of the method: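 Test compounds were added to cln2 rad14 yeast cultures; inhibition of growth was then determined by comparison with vehicle treatment.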
Experiment [5] can be described thus: NCI Yeast Anticancer Drug Screen. Data for the bub3 strain (AID 167). The settings on record: S. cerevisiae bub3 mutant strain, active compounds read high. The gist of the method: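 Growth of a checkpoint-deficient yeast mutant is measured after compound exposure. Values represent inhibition relative to vehicle.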
A short description of experiment [6]: NCI Yeast Anticancer Drug Screen. Data for the mlh1 rad18 strain (AID 175). To be noted: S. cerevisiae mlh1 rad18 strain growth inhibition, active compounds read high. The gist of the method:
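Inhibition values reflect reduced growth of mutant yeast versus vehicle-treated controls following compound exposure; the mutations affect DNA damage repair.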

[7] abbreviates: at 5.0 µM (retest, dose inferred, filed as 0.5).
Setting [8] is: at 50.0 µM (retest, dose inferred, filed as 5.0).

This is part of a sample that, as a whole, favours compounds with a hit. Of some 79,000 tested, about 15% had one in any assay. Values without a mark were called inactive. The source made the active and inactive calls. No stated cut-off is given here; in the data, active means growth inhibition above about 70%; inactive means the rest.

For `CC(C)NC1CC2CCCCC2CC1c1ccccc1` (configuration not stated), the growth inhibition in experiment [1] (setting [7]) is 1%; in experiment [1] (setting [8]), 51%; in experiment [1] (at 50.0 µM), 79.8% (active); in experiment [2] (setting [7]), 4%; in experiment [2] (setting [8]), 25%; in experiment [2] (at 50.0 µM), 83.3% (active). Also, the growth inhibition was 10% in experiment [3] (setting [7]); 68% in experiment [3] (setting [8]); 90.9% (active) in experiment [3] (at 50.0 µM); 3% in experiment [4] (setting [7]); 57% in experiment [4] (setting [8]); 82.3% (active) in experiment [4] (at 50.0 µM). In addition, the growth inhibition in experiment [5] (setting [7]) is 17%; in experiment [5] (setting [8]) it was 53%; in experiment [5] (at 50.0 µM), 82.4% (active); in experiment [6] (setting [7]), 20%; in experiment [6] (setting [8]), 74% (active); in experiment [6] (at 50.0 µM), 88.8% (active).

Consider `C/C1=C\[C@H](C)C[C@H](C)OC(=O)C[C@H](c2ccc(O)cc2)NC(=O)[C@@H](Cc2c(Br)[nH]c3ccccc23)N(C)C(=O)[C@H](C)NC(=O)[C@@H](C)C1`, for which the growth inhibition in experiment [1] (setting [7]) was 67%; in experiment [1] (setting [8]), 98% (active); in experiment [1] (at 50.0 µM) it was 84.8% (active); in experiment [2] (setting [7]), 88% (active); in experiment [2] (setting [8]), 99% (active); in experiment [2] (at 50.0 µM), 81.3% (active). Moreover, the growth inhibition was 98% (active) in experiment [3] (setting [7]); 99% (active) in experiment [3] (setting [8]); 88.7% (active) in experiment [3] (at 50.0 µM); 97% (active) in experiment [4] (setting [7]); 99% (active) in experiment [4] (setting [8]); 81.5% (active) in experiment [4] (at 50.0 µM). For the same compound, the growth inhibition was 99% (active) in experiment [5] (setting [7]); 99% (active) in experiment [5] (setting [8]); 77.1% (active) in experiment [5] (at 50.0 µM); 82% (active) in experiment [6] (setting [7]); 98% (active) in experiment [6] (setting [8]); 80% (active) in experiment [6] (at 50.0 µM).

Take `O=C(Nc1n[c]([Hg][Cl])[c]([Hg][Cl])s1)OCc1ccccc1`: the growth inhibition in experiment [1] (setting [7]) is 99% (active); in experiment [1] (setting [8]), 98% (active); in experiment [1] (at 50.0 µM), 99% (active); in experiment [2] (setting [7]), 99% (active); in experiment [2] (setting [8]), 99% (active); in experiment [2] (at 50.0 µM), 99.5% (active). For the same compound, the growth inhibition in experiment [3] (setting [7]) was 98% (active); in experiment [3] (setting [8]) it was 99% (active); in experiment [3] (at 50.0 µM) it was 99.3% (active); in experiment [4] (setting [7]) it was 34%; in experiment [4] (setting [8]), 99% (active); in experiment [4] (at 50.0 µM), 98.9% (active). Also, the growth inhibition in experiment [5] (setting [7]) was 100% (active); in experiment [5] (setting [8]), 99% (active); in experiment [5] (at 50.0 µM) it was 99.2% (active); in experiment [6] (setting [7]) it was 99% (active); in experiment [6] (setting [8]), 98% (active); in experiment [6] (at 50.0 µM) it was 98.9% (active).

Consider `O=C(Nc1ccccc1)c1cc([N+](=O)[O-])ccc1O.[Ni]`, for which the growth inhibition is 51% in experiment [1] (setting [7]); 45% in experiment [1] (setting [8]); 69.3% in experiment [1] (at 50.0 µM); 34% in experiment [2] (setting [7]); 37% in experiment [2] (setting [8]); 57.6% in experiment [2] (at 50.0 µM). Moreover, the growth inhibition is 34% in experiment [3] (setting [7]); 100% (active) in experiment [3] (setting [8]); 77.5% (active) in experiment [3] (at 50.0 µM); 46% in experiment [4] (setting [7]); 100% (active) in experiment [4] (setting [8]); 33.5% in experiment [4] (at 50.0 µM). Besides, the growth inhibition in experiment [5] (setting [7]) was 54%; in experiment [5] (setting [8]) it was 99% (active); in experiment [5] (at 50.0 µM), 59.8%; in experiment [6] (setting [7]) it was 38%; in experiment [6] (setting [8]), 36%; in experiment [6] (at 50.0 µM), 52.3%.

On to `S=c1sc(-c2ccccc2)c[se]1`, for which the growth inhibition was -1% in experiment [1] (setting [7]); 42% in experiment [1] (setting [8]); 67% in experiment [1] (at 50.0 µM); 2% in experiment [2] (setting [7]); 28% in experiment [2] (setting [8]); 21.6% in experiment [2] (at 50.0 µM). For the same compound, the growth inhibition in experiment [3] (setting [7]) is -2%; in experiment [3] (setting [8]), 34%; in experiment [3] (at 50.0 µM), 46.4%; in experiment [4] (setting [7]), -1%; in experiment [4] (setting [8]), 13%; in experiment [4] (at 50.0 µM) it was 88.5% (active). Further, the growth inhibition was -1% in experiment [5] (setting [7]); 17% in experiment [5] (setting [8]); 35.1% in experiment [5] (at 50.0 µM); -5% in experiment [6] (setting [7]); 41% in experiment [6] (setting [8]); 32.9% in experiment [6] (at 50.0 µM).

Consider `COC1CCCC2OC3(OC)C(OC)CCCC3OC12OC` (configuration not stated), for which the growth inhibition in experiment [1] (setting [7]) was 3%; in experiment [1] (setting [8]), -4%; in experiment [1] (at 50.0 µM) it was 12.2%; in experiment [2] (setting [7]), -1%; in experiment [2] (setting [8]), -3%; in experiment [2] (at 50.0 µM) it was 14.7%. The growth inhibition in experiment [3] (setting [7]) is 2%; in experiment [3] (setting [8]), -2%; in experiment [3] (at 50.0 µM) it was 10.2%; in experiment [4] (setting [7]), 5%; in experiment [4] (setting [8]) it was -39%; in experiment [4] (at 50.0 µM), 40.9%. Moreover, the growth inhibition in experiment [5] (setting [7]) is 3%; in experiment [5] (setting [8]), 9%; in experiment [5] (at 50.0 µM), 27.2%; in experiment [6] (setting [7]) it was -1%; in experiment [6] (setting [8]) it was -11%; in experiment [6] (at 50.0 µM) it was 7.85%.

Consider `[N-]=[N+]=Nc1c([N+](=O)[O-])c(=O)n2c3c(cccc13)CCC2`, for which the growth inhibition in experiment [1] (setting [7]) was 46%; in experiment [1] (setting [8]) it was 98% (active); in experiment [1] (at 50.0 µM), 85.5% (active); in experiment [2] (setting [7]) it was 26%; in experiment [2] (setting [8]) it was 99% (active); in experiment [2] (at 50.0 µM), 88.8% (active). Further, the growth inhibition in experiment [3] (setting [7]) is 28%; in experiment [3] (setting [8]), 99% (active); in experiment [3] (at 50.0 µM), 92.8% (active); in experiment [4] (setting [7]), 18%; in experiment [4] (setting [8]), 84% (active); in experiment [4] (at 50.0 µM), 90.6% (active). The growth inhibition in experiment [5] (setting [7]) was 37%; in experiment [5] (setting [8]), 99% (active); in experiment [5] (at 50.0 µM) it was 90.5% (active); in experiment [6] (setting [7]), 40%; in experiment [6] (setting [8]) it was 98% (active); in experiment [6] (at 50.0 µM), 90.2% (active).

With `Clc1nc(Cl)nc(Nc2ccccc2Cl)n1`, the growth inhibition was 67% in experiment [1] (setting [7]); 96% (active) in experiment [1] (setting [8]); 99% (active) in experiment [1] (at 50.0 µM); 40% in experiment [2] (setting [7]); 97% (active) in experiment [2] (setting [8]); 96.7% (active) in experiment [2] (at 50.0 µM). The growth inhibition in experiment [3] (setting [7]) is 53%; in experiment [3] (setting [8]), 98% (active); in experiment [3] (at 50.0 µM) it was 98.9% (active); in experiment [4] (setting [7]), 21%; in experiment [4] (setting [8]), 97% (active); in experiment [4] (at 50.0 µM) it was 95.8% (active). For the same compound, the growth inhibition in experiment [5] (setting [7]) is 82% (active); in experiment [5] (setting [8]), 99% (active); in experiment [5] (at 50.0 µM), 98.6% (active); in experiment [6] (setting [7]), 24%; in experiment [6] (setting [8]), 95% (active); in experiment [6] (at 50.0 µM) it was 97.2% (active).

On to `CC(C)=N.[C-]#[O+].[C-]#[O+].[C-]#[O+].[C-]#[O+].[C-]#[O+].[W]`, for which the growth inhibition is 30% in experiment [1] (setting [7]); 34% in experiment [1] (setting [8]); -7.35% in experiment [1] (at 50.0 µM); 15% in experiment [2] (setting [7]); 35% in experiment [2] (setting [8]); -2.45% in experiment [2] (at 50.0 µM). Also, the growth inhibition in experiment [3] (setting [7]) was 26%; in experiment [3] (setting [8]) it was 34%; in experiment [3] (at 50.0 µM), -11.8%; in experiment [4] (setting [7]) it was 36%; in experiment [4] (setting [8]), 31%; in experiment [4] (at 50.0 µM) it was 0.7%. The growth inhibition was 36% in experiment [5] (setting [7]); 47% in experiment [5] (setting [8]); 64.5% in experiment [5] (at 50.0 µM); 45% in experiment [6] (setting [7]); 43% in experiment [6] (setting [8]); -13.1% in experiment [6] (at 50.0 µM).
